KB-3-1 tox: kills parental KB-3-1 adenocarcinoma cells. KB-3-1 viability, CellTiter-Glo ATP luminescence, 72 h. Potency, µM (doses to about 46.1 µM), most hits filed as cytotoxic. 1.4% of 400,000 active. AID 1347075; also: nearly all actives have a fitted effect of over 60% in size
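Viability of parental KB-3-1 cells, measured by CellTiter-Glo luminescence, followed a 72 h incubation at 37 °C with pinned compounds in phenol-red-free DMEM containing 10% FBS.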
DT40 TDP1 no CPT: qHTS for Inhibitors of human tyrosyl-DNA phosphodiesterase 1 (TDP1): qHTS in cells in absence of CPT; DT40 Tdp1-/- hTDP1 cells, no CPT, ATP luminescence, 48 h; Potency, µM (top dose mostly 46.2 µM), for the others: top-dose activity change, negative = growth inhibition, actives largely listed as inhibitors; 15% of 420,000 active; AID 686978, 2013; also: nearly all actives have a fitted effect of over 55% in size
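Readout: luminescence from CellTiter-Glo after 30 min in the dark at RT. Cells: DT40 Tdp1-/- with stable hTDP1, 400/well. Exposure: compounds alone, ≥48 hr, 37 °C.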
HT1080NT lethal: kills 2HG-producing HT-1080-NT fibrosarcoma cells; HT-1080-NT fibrosarcoma viability, CellTiter-Glo ATP luminescence, 48 h; Potency, µM (doses to about 46.1 µM), inactives show at the highest dose activity, negative = less viability, usual class: cytotoxic; 1.6% of 360,000 active;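 also: NT is the 2HG producing partner of a matched IDH1 knockdown line; 0% = DMSO-treated cells and -100% = media-only wells without cells; nearly all actives have a fitted effect of over 55% in size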
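Compounds were tested in concentration-response format on HT-1080-NT cells for 48 hours at 37 degrees C. Cell viability came from CellTiter-Glo luminescence; curves were classified by r2, response magnitude and activity.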
TDP1 cell CPT: DT40-hTDP1 cell growth loss with CPT; 12% of 420,000 active; Potency, µM (doses to about 46.2 µM), inactives show at the highest dose activity change, negative = growth inhibition, usual class: inhibitors; AID 686979; chicken DT40 Tdp1-/-;hTDP1 cells + 20 nM CPT, ATP luminescence, 48 h; also: nearly all actives have a fitted effect of over 55% in size
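Chicken DT40 Tdp1-/- cells stably complemented with human TDP1 were seeded at 400 cells/well in medium containing 20 nM camptothecin, exposed to pin-transferred compounds, and grown at 37 °C for at least 48 hr. Viability was read as ATP luminescence.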
HT1080 IDH1KD tx: HT-1080 IDH1 knockdown cell toxicity (counter line). Potency, µM (top dose mostly 46.1 µM), inactives show at the highest dose activity, negative = toxicity, usual class: cytotoxic. 2% of 360,000 active. HT-1080 IDH1 knockdown viability, ATP luminescence, 48 h. AID 686971;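 also: 0% = DMSO wells and -100% = cell-free medium wells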
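% activity derives from luminescence (CellTiter-Glo), normalised to DMSO and no-cell wells. HT-1080-IDH1KD cells, 750/well, had 48 h compound exposure at 37 °C.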
KB-V1 cytotox: KB-V1 MDR subline cytotoxicity | 3.4% of 400,000 active | Potency, µM (top dose mostly 46.1 µM), most hits filed as cytotoxic | KB-V1 MDR cells viability, CellTiter-Glo, 72 h; also: nearly all actives have a fitted effect of over 60% in size
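KB-V1 MDR subline cells in DMEM (phenol-red free, 10% FBS) exposed to compounds in qHTS concentration series for 72 h at 37 degrees C. Viability read by CellTiter-Glo luminescence; concentration-effect curves fitted after normalization and correction.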
Active calls of the source: *; i = inactive; ? = inconclusive; nt = no result shown; [ ] = dose if it differs, or a comment. Only some compounds are listed: those with a hit (about 19% of all), similar ones and a draw of the others. Calls follow the shape of the dose curve; as a rule, active = well fitted curve in the direction sought with a large enough effect; inconclusive = small, poorly fitted or top-dose-only effect, or another doubt; inactive = no such curve, though single readings can be large; an effect the other way counts as inactive or inconclusive. Unless noted, % is scaled to controls: 0 for no effect and ±100 for the full control effect; potency is read from the fitted curve at half-maximal effect.

SMILES	KB-3-1 tox	DT40 TDP1 no CPT	HT1080NT lethal	TDP1 cell CPT	HT1080 IDH1KD tx	KB-V1 cytotox
Cc1ccc(S(=O)(=O)Nc2cc3c4c(c2)CCC(=O)N4CCC3)cc1	i	21µM*	-14%	?	-4%	i
N#Cc1ccc(C(=O)Nc2nnc(-c3cccs3)o2)cc1	?	7.3µM*	-20%	5.2µM*	-28%	i
COc1cc(C)c(Br)cc1S(=O)(=O)NCc1ccncc1	i	9.2µM*	0%	10µM*	?	i
O=C(Nc1ccccc1N1CCCCC1)c1ccc([N+](=O)[O-])o1	?	16µM*	0%	21µM*	2%	?
O=C(CSc1nc2ccsc2c(=O)n1Cc1ccc(F)cc1)NCc1ccc(Cl)cc1	i	-23%	nt	?	nt	i
CCCOc1ccc(C(=O)Nc2ccc(N3CCOCC3)cc2N2CCOCC2)cc1OCC	i	21µM*	10%	?	-2%	i
CCN(C(=O)CSc1nc2ccccc2c(=O)n1-c1cccc(C)c1)C1CCS(=O)(=O)C1 (stereo unspecified)	?	?	5%	16µM*	11%	i
O=C(NCc1ccco1)Nc1ccc2nsnc2c1	?	15µM*	?	18µM*	?	?
COc1ccc(CNC(=O)C2CC(=O)N(c3ccc(OCC(=O)N4C(C)CCCC4C)cc3)C2)cc1 (stereo unspecified)	i	?	0%	-3%	0%	i
Cc1cc(C)c2c(n1)sc1c(=O)n(Cc3ccccc3Cl)nnc12	i	-18%	-2%	?	-2%	i
Cn1nc(-c2cccnc2)nc2c(=O)n(C)c(=O)nc1-2	?	1.3µM*	nt	1.1µM*	nt	?
CCOc1cc(CNc2ccc(N(C)C)cc2)cc(Br)c1OCC(=O)NC(C)(C)C	?	21µM*	?	18µM*	?	?
CC(=O)NC1CC(=O)N(c2ccc3c(c2)OCCO3)C1 (stereo unspecified)	nt	-11%	nt	-1%	nt	nt
CCOC(=O)N1CCC(N(C(=O)Nc2ccc(CC)cc2)C(C)CC)CC1 (stereo unspecified)	i	23µM*	-6%	?	-1%	i
CC1(C)C(=O)C2(CCCC2)C(=O)OC1c1ccco1 (stereo unspecified)	i	-17%	2%	-9%	-2%	i
CC1(C(=O)NS(=O)(=O)c2ccc(F)cc2F)CCN1C(=O)Cc1cc(F)ccc1F (stereo unspecified)	i	-21%	18%	-11%	9%	i
CCCNC(=O)NC(=O)CSc1nncs1	i	-4%	19%	-1%	16%	i
CC1=C(c2ccc(Cl)cc2)S(=O)(=O)N=C1N1CCC(C(=O)NCCc2ccco2)CC1	i	?	nt	0%	nt	i
Clc1ccc(-c2nnc(COc3ncnc4ccccc34)o2)cc1	i	-7%	14%	4%	15%	i
Cc1c(C(=O)N(Cc2ccco2)Cc2cccs2)oc2ccccc12	i	?	2%	-9%	8%	16µM*
O=C1CN(S(=O)(=O)c2cc(Br)ccc2Br)CCN1	i	1%	1%	-16%	-1%	i
Cc1ccc(-c2nn(Cc3ccccc3)cc2/C=C/C(=O)O)cc1	i	-1%	-4%	-10%	3%	i
CC1=C(c2ccc(C(C)C)cc2)S(=O)(=O)N=C1N1CCN(c2ccccc2F)CC1	nt	18µM*	nt	?	nt	nt
CC(=O)N(C)C1=C(N2CCOCC2)C(=O)c2ccccc2C1=O	1.2µM*	0.16µM*	1.6µM*	0.18µM*	0.89µM*	12µM*
COc1cc(CNC2CCCC2)cc(Cl)c1OCc1ccccc1Cl	?	23µM*	?	23µM*	?	21µM*
SMILES	KB-3-1 tox	DT40 TDP1 no CPT	HT1080NT lethal	TDP1 cell CPT	HT1080 IDH1KD tx	KB-V1 cytotox
Cc1c(C(=O)OCc2ccccc2)[nH]c2c1C(=O)CC(c1ccc(C(C)(C)C)cc1)C2 (stereo unspecified)	i	18µM*	nt	?	nt	i
O=c1cc[nH]c2ccc(Cl)cc12	i	-17%	-8%	-15%	11%	i
CCc1cc2c(=O)c(-c3nc4ccccc4[nH]3)coc2cc1OC(=O)N1CCOCC1	?	?	-3%	-17%	23%	3.3µM*
CC1CCC(NC(=O)C2CCN(c3c4c(nc5ncnn35)CCC4)CC2)CC1 (stereo unspecified)	i	16µM*	-14%	?	-21%	?
CCCCCCP(=O)(O)c1ccccc1	i	4%	17%	17%	12%	i
Cc1cnc(-n2ncc(C(=O)NCCc3ccccn3)c2C)nc1-c1ccc(F)cc1	nt	?	nt	3%[9.04 µM]	nt	nt
COc1ccc(C(=O)N2CCc3cc(OC)c(OC)cc3C2)cc1OC	i	?	?	?	?	?
O=C(Nc1ccc(S(=O)(=O)N2CCOCC2)cc1)c1ccc(CN2CCc3ccccc3C2)cc1	?	0.92µM*	?	1.2µM*	21µM*	2.9µM*
CN1CCN(/N=C/c2c3ccccc3c(Cl)c3ccccc23)CC1	i	?	23µM*	?	21µM*	?
CN(C)c1cccc(-c2ncnc(N3CCC(C(N)=O)CC3)n2)c1	i	nt	nt	nt	nt	i
CSc1ccc(NC(=O)NCCCN2CCC(Cc3ccccc3)CC2)cc1	i	23µM*	-19%	?	-1%	i
Cc1ccc2oc(C(=O)NCC(c3ccco3)N3CCCC3)c(C)c2c1 (stereo unspecified)	i	?	?	29µM*	?	i
COc1ccccc1N1CCN(C(=O)c2ccc(-c3ccc(Cl)cc3)o2)CC1	4.6µM*	2.3µM*	7.3µM*	3.7µM*	5.2µM*	?
COc1cc(NC(=O)N2CCSc3ccccc32)cc(OC)c1OC	i	?	nt	?	nt	i
O=C(O)CCCCCNc1ccc2nsnc2c1[N+](=O)[O-]	i	0%	24%	-10%	22%	?

Bioassay records: PubChem BioAssay, National Center for Advancing Translational Sciences (NCATS)
